Hits are enriched below; roughly 7.5% of the tested compounds scored in any of these assays.
FLuc modulator – firefly luciferase modulation, counter-screen for miR-21 project. P08659. purified FLuc, Km substrates, luminescence inhibition. Potency, µM (titrated, usually from 57.5 µM), for the others: at the top dose activity change, negative = inhibition, hits mostly inhibitors. actives 6.9% (n = 360,000);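 also: plate controls were vehicle for no effect and reference inhibitor for full effect; nearly all actives have a fitted effect of over 55% in size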
Target sequence (P08659 whole entry, looked up): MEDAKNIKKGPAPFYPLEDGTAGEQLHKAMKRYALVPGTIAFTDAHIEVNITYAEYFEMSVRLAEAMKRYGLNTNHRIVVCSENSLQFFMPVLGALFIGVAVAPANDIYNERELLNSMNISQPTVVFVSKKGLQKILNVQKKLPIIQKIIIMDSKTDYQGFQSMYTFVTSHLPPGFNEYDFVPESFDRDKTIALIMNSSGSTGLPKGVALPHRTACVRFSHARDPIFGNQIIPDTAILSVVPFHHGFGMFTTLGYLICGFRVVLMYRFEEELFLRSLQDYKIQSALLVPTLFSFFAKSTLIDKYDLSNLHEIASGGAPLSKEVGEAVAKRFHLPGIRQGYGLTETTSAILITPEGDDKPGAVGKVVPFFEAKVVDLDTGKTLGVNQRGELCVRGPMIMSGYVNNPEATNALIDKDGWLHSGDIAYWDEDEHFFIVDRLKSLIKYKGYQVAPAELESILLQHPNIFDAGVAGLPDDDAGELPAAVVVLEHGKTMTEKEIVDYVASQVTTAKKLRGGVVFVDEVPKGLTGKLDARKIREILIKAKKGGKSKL
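Purified P. pyralis luciferase, 10 nM final, with Km-level 10 uM D-luciferin and 10 uM ATP in 50 mM Tris acetate pH 7.5, 10 mM Mg acetate, 0.01% Tween-20, 0.05% BSA; 6-point qHTS titration about 60 µM downward; luminescence read.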
Luc counter – Kinase-Glo luciferase inhibition (counter-screen) | Q27757 | Kinase-Glo luciferase, ATP luminescence, 8 min | Potency, µM (top dose mostly 38.3 µM), for the others: at the highest dose activity change, negative = inhibition, hits mostly inhibitors | actives 0.28% (n = 200,000); also: % is scaled to controls: 0 for no effect and ±100 for the full control effect; nearly all actives have a fitted effect of over 60% in size
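Light output from Kinase-Glo luciferase with luciferin and 10 uM ATP in 50 mM imidazole pH 7.2, KCl, MgCl2, Tween 20, BSA; compound pin-delivered, 8-min ambient incubation, then luminescence read.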
Rab9 prom act – activators of Rab9 promoter; AID 485297; Huh7 Rab9 promoter-luciferase reporter, luminescence, 24 h; actives 2.8% (n = 320,000); Potency, µM (top dose mostly 9.22 µM), for inactives: at the top dose activation, negative = inhibition, most hits filed as activators; also: % of control where 0% means no effect; nearly all actives have a fitted effect of over 60% in size
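Promoter activation is measured as luciferase luminescence in Huh7 cells stably transfected with a Rab9 promoter–luciferase construct, following 24 h compound exposure at 37 °C and 10 min reagent incubation at ambient temperature.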
NPC1 prom act – activators of NPC1 promoter; Potency, µM (highest dose often 9.22 µM), without a hit: at the top dose activation, most hits filed as activators; Huh7 NPC1 promoter luciferase reporter, 24 h; actives 2.4% (n = 320,000); AID 485313; also: % of control where 0% means no effect; nearly all actives have a fitted effect of over 60% in size
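Readout is luciferase luminescence, reflecting NPC1 promoter activation in stably transfected Huh7 cells after 24 h compound exposure at 37 °C in reduced-serum medium with 10% FBS.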
ELG1 genotox – induces genotoxicity in HEK293T cells with luciferase-tagged ELG1 | Potency, µM (top dose mostly 46 µM), without a hit: at the highest dose activity change, positive = activation, actives largely listed as activators | actives 1.3% (n = 330,000) | AID 504466 | HEK293T ELG1-luciferase reporter, luminescence, 16 h; also: % of control where 0% means no effect; nearly all actives have a fitted effect of over 60% in size
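HEK293T cells expressing luciferase-tagged ELG1 were exposed to compound or DMSO vehicle for 16 hr at 37 °C and 5% CO2. Luciferase activity was then measured with ONE-Glo after 30 min at room temperature.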
SMN2 splice enh – SMN2 splice variant enhancement; HEK293 SMN2-luciferase splicing reporter, luminescence, 30-36 h; Potency, µM (top dose mostly 46.1 µM), for the others: at the top dose activity change, positive = activation, hits mostly activators; actives 2.8% (n = 210,000); AID 1458; also: % of control where 0% means no effect; nearly all actives have a fitted effect of over 55% in size
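HEK293 cells carry an SMN2 minigene-luciferase reporter in which exon 7 inclusion puts luciferase in frame. Cells were seeded at 2000 cells/well, attached for 10-12 hours, then exposed to compounds for 30-36 hours at 37C before ONE-Glo luminescence.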
Numbers without * were called inactive; ? = inconclusive; nt = no result shown. Calls follow the shape of the dose curve; as a rule, active = well fitted curve in the direction sought with a large enough effect; inconclusive = small, poorly fitted or top-dose-only effect, or another doubt; inactive = no such curve, though single readings can be large; an effect the other way counts as inactive or inconclusive. Potency is read from the fitted curve at half-maximal effect.

SMILES	FLuc modulator	Luc counter	Rab9 prom act	NPC1 prom act	ELG1 genotox	SMN2 splice enh
CCc1cccc(NC(=O)c2ccc(CNS(=O)(=O)c3ccc4c(c3)C(C)(C)C(=O)N4C)cc2)c1	-14.4%	nt	nt	nt	nt	nt
Cc1cccc(-c2cc3nc4c(c(NCc5ccco5)n3n2)CCCC4)c1	10.7µM*	-2.6%	3.16µM*	?	7.7%	23.7%
COc1ccc(CNc2nc3ccccc3n2C)c(OC)c1	12µM*	-15.5%	2.51µM*	3.16µM*	?	nt
Cn1ccc2c(OCC(=O)NCc3ccccc3Cl)cccc2c1=O	2.6%	nt	nt	nt	nt	nt
Cc1c(C(=O)NCc2ccc(F)cc2)sc2nc(-c3ccc(F)cc3)cn12	-7.9%	nt	nt	nt	nt	nt
Cc1ccc(NC(=S)N2CCOCC2)cc1	?	-0.8%	1.5%	-0.8%	0.1%	14.3%
COc1ccc(-c2cc(C(=O)NCc3ccc(F)cc3)no2)cc1	0.8%	nt	nt	nt	nt	-1.0%
CCn1c(NCc2ccccc2Cl)nc2ccccc21	19µM*	0.0%	29.0%	19.2%	0.6%	?
Cc1ccc(C)n1CCN1CCN(C(=O)CC#N)CC1	0.3%	-3.0%	-1.1%	5.0%	13.3%	20.1%
CCc1ccccc1NC(=O)CSc1nc2c(oc3ccccc32)c(=O)n1-c1ccccc1	-0.3%	nt	nt	nt	nt	4.4%
COc1ccc(C(=O)N/N=C/c2cccnc2)cc1	15.1µM*	nt	20.8%	?	?	nt
COc1ccccc1NC(=O)c1cc2c(CO)cnc(C)c2oc1=Nc1ccc(OC)c(OC)c1	1.4%	nt	-9.8%	-7.7%	-10.8%	nt
Cc1occc1C(=O)Nc1nnc(-c2cccs2)s1	?	-2.0%	3.16µM*	?	?	3.55µM*
CN(c1ncnc2onc(-c3cccc(Cl)c3)c12)C1CCCCC1	-17.0%	nt	nt	nt	nt	1.6%
O=C(N/C(=C\c1ccc(F)cc1)C(=O)N1CCOCC1)c1ccccc1	-1.7%	nt	-2.0%	0.3%	-2.5%	nt
CCN1CCN(C(=O)CNC(=O)c2nn(-c3ccc(OC)cc3)c(=O)c3ccccc23)CC1	4.78µM*	nt	5.8%	-0.4%	14.7%	nt
O=C1CCc2cc(S(=O)(=O)NC(C(=O)Nc3ccc(F)cc3)c3ccccc3)ccc2N1 (stereo unspecified)	3.5%	nt	nt	nt	nt	16.5%
c1ccc(-c2nnc(-c3ccccc3)o2)cc1	5.36µM*	-21.7%	1.41µM*	1.58µM*	?	12.6µM*
CCCCn1c(NCc2ccc(N(C)C)cc2)nc2ccccc21	?	nt	8.8%	3.1%	-3.1%	-11.9%
COc1cccc(-c2cncnc2-n2ccnc2)c1	nt	-5.6%	nt	nt	nt	17.8%
CCCCOc1ccc(N=Cc2cccs2)cc1	5.36µM*	-2.8%	1.2%	1.5%	2.6%	-3.8%
O=C(NC(=S)Nc1ccc(N2CCOCC2)cc1)c1ccco1	?	-11.2%	?	2.82µM*	?	15.8µM*
N#CC1=C(N)Oc2cc(O)ccc2C1c1ccc(Br)s1 (stereo unspecified)	0.4%	nt	1.8%	0.9%	3.0%	nt
CC(NC(=O)c1nn(C)c2c1CSc1ccccc1-2)c1ccccc1 (stereo unspecified)	4.7%	nt	nt	nt	nt	nt
COc1ccc(C(=O)Nc2ccc(F)cc2F)cc1OC	-0.9%	-10.1%	15.1%	12.9%	13.9%	3.8%
SMILES	FLuc modulator	Luc counter	Rab9 prom act	NPC1 prom act	ELG1 genotox	SMN2 splice enh
COc1ccc(/C=C(\C#N)C(=O)Nc2cccnc2)cc1	?	-0.1%	0.6%	-2.8%	1.4%	1.9%
C=CCNC(=O)N1CCC(n2nccc2NC(=O)CCCc2ccccc2)CC1	-2.2%	nt	-8.2%	6.8%	0.9%	nt
COCCN(C(=O)CCc1ccc(OC)cc1)c1nnc(-c2ccncc2)s1	0.1%	0.2%	-2.4%	0.4%	-1.3%	nt
Cc1ccc(NC(=O)COC(=O)c2ccc(-n3cccn3)cc2)cc1C	3.6%	nt	-2.2%	0.7%	3.1%	nt
C/C(=N\NC(=O)c1nnn(-c2nonc2N)c1-c1ccccc1)c1ccco1	-0.7%	nt	7.5%	0.5%	5.2%	nt
O=C(CNC(=O)c1ccccc1Cl)OCC(=O)N1CCc2ccccc21	13.5µM*	-3.2%	8.7%	2.7%	?	5.8%
CCC1Oc2ccccc2N(CC(=O)NCCN2C(C)CCCC2C)C1=O (stereo unspecified)	0.3%	1.0%	-1.5%	-0.9%	-0.6%	10µM*
CCOC(=O)CN1C(=O)S/C(=C/C=C/c2ccc(N(C)C)cc2)C1=O	4.78µM*	-5.0%	3.55µM*	?	?	?
CC(NC(=O)c1csc2ccccc12)C1CCCO1 (stereo unspecified)	-10.6%	-3.3%	1.9%	11.6%	?	15.5%
c1ccc(Nc2nc(-c3cccnc3)cs2)nc1	1.51µM*	-22.1%	0.562µM*	1µM*	?	11.2µM*
COC(=O)c1sccc1NC(=O)Nc1ccc(C)cc1	1.69µM*	nt	-1.2%	0.6%	?	nt
CCc1ccc(CN(Cc2ccco2)c2cnc(S(C)(=O)=O)nc2C(=O)Nc2c(C)cccc2C)cc1	-6.2%	nt	nt	nt	nt	nt
Cc1ccc(/C=C/C(=O)N2CCc3ccccc3C2)cc1	10.7µM*	14.6%	23.7%	24.3%	?	0.7%
Cc1cc(C)c(NC(=O)Cn2c(=O)n(CC(=O)NCc3ccccc3Cl)c(=O)c3sccc32)c(C)c1	0.2%	nt	nt	nt	nt	-6.1%
O=C(NN=C1CCCCC1)Nc1ccccc1Cl	19µM*	nt	-5.4%	2.2%	-1.6%	nt
c1cc2c(cc1C1=NNC(=NC3CC3)SC1)OCCO2	0.239µM*	2.24µM*	0.0013µM*	0.0003µM*	?	-80.0%
O=C(Nc1nccs1)C(=O)c1c[nH]c2ccccc12	7.57µM*	-6.5%	3.16µM*	?	8.2µM*	?
O=C(c1ccc(C(F)(F)F)cc1)n1ccc(-c2cccs2)n1	15.1µM*	nt	1.4%	-3.2%	0.2%	nt
CNC(=S)SCCOc1ccc(C)cc1	15.1µM*	2.2%	3.8%	0.8%	-0.3%	16.0%
COc1ccc2c(CCNC(=O)Nc3ccccc3)c[nH]c2c1	0.1%	8.3%	4.2%	-10.3%	-1.4%	nt
COc1ccc(OC)c(Nc2nc(=O)c3cccnc3s2)c1	16.9µM*	11.2µM*	-14.5%	-32.9%	8.0%	3.4%
Cc1cc(C)nc(Nc2n[nH]c(-c3ccc(C(C)(C)C)cc3)n2)n1	1.69µM*	-5.0%	-3.6%	12.3%	2.9%	-56.0%
